Assay results: PubChem BioAssay
Values without a mark were called inactive. No rule for the calls is given here.

tested on: Aerobactin synthetase IucA (Klebsiella pneumoniae hvKP1); assay: Biochemical IucA enzyme inhibition primary screen of the Spectrum library (AID 1346200); conditions: malachite green pyrophosphate, A620, at 8 µM, active compounds read low;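 also: 100% = wells without compound and 0% = wells lacking enzyme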

Compound | activity remaining [%]
OC[C@H]1O[C@@](CO)(O[C@@H]2O[C@H](CO)[C@@H](O)[C@H](O)[C@H]2O)[C@@H](O[C@@H]2O[C@H](CO)[C@@H](O)[C@H](O)[C@H]2O)[C@@H]1O | 82.4
C=C1C(N)CC2CC1C2(C)C (stereo not given) | 96.6
CC[C@@H](C(=O)C(C)[C@@H](O)[C@H](C)CCc1ccc(C)c(O)c1C(=O)O)C1OC(CC)(C2CC[C@](O)(CC)[C@H](C)O2)C[C@@H]1C (stereo not given in full) | 111
O=C1c2ccccc2C(=O)C1c1ccccc1 | 121
Nc1nc(N)c2nc(CNc3ccc(C(=O)NC(CCC(=O)O)C(=O)O)cc3)cnc2n1 (stereo not given) | 102
C=CC1=C(C)/C(=C/c2[nH]c(Cc3[nH]c(/C=C4\NC(=O)C(C)=C4C=C)c(C)c3CCC(=O)O)c(CCC(=O)O)c2C)NC1=O | 112
NCC1CCC(C(=O)O)CC1 (stereo not given) | 102
CC(CCC(=O)O)[C@H]1CCC2C3CC[C@@H]4C[C@H](O)CC[C@]4(C)C3C[C@H](O)[C@@]21C (stereo not given in full) | 116
CC(=O)N1CCN(c2ccc(OCC3CO[C@](Cn4ccnc4)(c4ccc(Cl)cc4Cl)O3)cc2)CC1 (stereo not given in full) | 97
COc1ccc(-c2cc(=O)c3c(O)c(OC)c(OC)c(OC)c3o2)cc1OC | 80.1
COc1cc(C/C=C/c2ccccc2)c(OC)cc1O | 113
C[n+]1cccc(C(=O)[O-])c1 | 92.7
O=C(O)CN1C(=O)c2cccc3cccc(c23)C1=O | 111
CO/N=C(/C(=O)NC1C(=O)N2C(C(=O)O)=C(COC(N)=O)CSC12)c1ccco1 (stereo not given) | 92.5
Cc1c(C(N)=O)cc([N+](=O)[O-])cc1[N+](=O)[O-] | 106
CN(C(=O)CN(CCO)CC(=O)N(C)C(C)(C)Cc1ccccc1)C(C)(C)Cc1ccccc1 | 101
CC1(C)C=CC(=O)[C@@]2(C)C1CC(=O)[C@]1(C)C2CC[C@@]2(C)[C@H](c3ccoc3)OC(=O)C3OC321 (stereo not given in full) | 123
O=c1c2cc(O)c(O)cc2oc2cc(O)c(C3O[C@H](CO)[C@H](O)[C@@H](O)[C@H]3O)c(O)c12 (stereo not given in full) | 93.6
COc1c2ccoc2c(OC)c2oc(=O)ccc12 | 121
COc1cc(C(C)=O)cc(OC)c1O | 94.5

Compound | activity remaining [%]
CC[C@H](CCC(C)[C@H]1CCC2C3CCC4C[C@@H](O)CC[C@]4(C)C3CC[C@@]21C)C(C)C (stereo not given in full) | 102
COc1c(O)cc(O)cc1O | 116
CC(=O)Oc1ccc(O)cc1 | 122
COc1ccc2c(c1OC)OC[C@@H](c1ccc(OC)c(OC)c1OC)C2 | 95.9
COc1ccc2c(c1)OCC(Cc1ccc(OC)c(OC)c1)C2=O (stereo not given) | 95.4
OC(CCN1CCCCC1)(c1ccccc1)c1ccccc1 | 95.4
CN1C(C(=O)Nc2ccccn2)=C(O)c2sccc2S1(=O)=O | 82.2
O=C(O)/C=C/C=C/c1ccccc1 | 103
COc1c2ccccc2nc2occc12 | 115
C=CC(C1=CC(=O)C(OC)=CC1=O)c1ccccc1 (stereo not given) | 113
O=C(O)C1=C(CSc2nnnn2CS(=O)(=O)O)CS[C@@H]2C(NC(=O)[C@H](O)c3ccccc3)C(=O)N12 (stereo not given in full) | 116
CCCCOC(=O)c1ccc(N)cc1 | 85.9
Nc1ccc(C(=O)O)c(O)c1 | 108
CC1CCC2(OC1)OC1CC3C4CCC5C[C@@H](O)CCC5(C)C4=CCC3(C)C1[C@@H]2C (stereo not given in full) | 95.7
COc1cc(/C=C/C(=O)/C=C(O)/C=C/c2ccc(O)c(OC)c2)ccc1O | 103
CCN(CC)CCNC(=O)COc1ccc(OC)cc1 | 108
CCCCOc1ccc(C(=O)CCN2CCCCC2)cc1 | 96.6
CCN(CC)CCOC(=O)C(c1ccccc1)c1ccccc1 | 112
COC(=O)C[C@H]1C(C)(C)C2(O)OC34CC2C(=O)[C@]1(C)C3CC[C@]1(C)C4=CC(=O)O[C@H]1c1ccoc1 (stereo not given in full) | 105
CCOC(=O)c1c(C)cc(O)cc1O | 119
